Assay outcomes as filed in PubChem BioAssay.
Sampled rows, rich in hits. Any-hit rate of the full collection: about 4.6%.
D1 antagonist = Antagonist of Human D 1 Dopamine Receptor: qHTS. HEK293 TREx D1 cells, calcium flux, dopamine EC80; stronger effect = lower value. activity change, negative = inhibition, % at 10 µM. 360,000 tested, 3.2% active; in the data active = activity change below about -30%; also: % is scaled to controls: 0 for no effect and ±100 for the full control effect
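HEK293 T-REx cells expressing inducible, force-coupled D1 receptor; no-wash Ca dye, 30–90 min RT. Cmpd → 180 s read at 1 Hz → EC80 DA → 180 s read.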
TRHR agonist = qHTS for Small Molecule Agonists and Allosteric Enhancers of Human TRH Receptor: Primary Screen for Agonists | Thyrotropin-releasing hormone receptor (Homo sapiens), P34981 | activation, % at 2 µM | 360,000 tested, 0.18% active | AID 493084, 2011 | TRHR cells, calcium flux fluo-8, FDSS agonist mode; also: 0% is about no effect
Target sequence (P34981 whole entry, looked up): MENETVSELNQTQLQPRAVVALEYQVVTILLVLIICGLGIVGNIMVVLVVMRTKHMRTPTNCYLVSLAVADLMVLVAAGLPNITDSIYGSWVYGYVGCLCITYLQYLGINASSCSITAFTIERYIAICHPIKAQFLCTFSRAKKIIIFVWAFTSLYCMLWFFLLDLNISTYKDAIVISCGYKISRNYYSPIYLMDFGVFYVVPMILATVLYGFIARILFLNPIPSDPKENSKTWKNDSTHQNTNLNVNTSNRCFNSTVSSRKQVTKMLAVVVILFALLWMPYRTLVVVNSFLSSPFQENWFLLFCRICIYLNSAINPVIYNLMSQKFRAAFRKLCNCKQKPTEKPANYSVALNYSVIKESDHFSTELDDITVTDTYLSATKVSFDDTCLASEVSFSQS
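TRHR-expressing cells loaded with fluo-8 calcium dye; 23 nL library compound pin-transferred, kinetic FDSS fluorescence (Ex 480/Em 530) recorded about 180 s for agonist-induced calcium release, before a 10 nM TRH EC20 addition for potentiator mode.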
D1 potentiator = Potentiators of Human D1 Dopamine Receptor: qHTS. D(1A) dopamine receptor (Homo sapiens), P21728. HEK293 TREx D1 cells, calcium flux, dopamine EC20 potentiation. potentiation, % at 10 µM. 360,000 tested, 0.036% active. AID 504651, 2011; in the data active = potentiation above about 30%; also: 0% is about no effect
TRHR enhancer = qHTS for Small Molecule Agonists and Allosteric Enhancers of Human TRH Receptor: Primary Screen for Enhancers | AID 493056, 2011 | TRHR cells, fluo-8 calcium fluorescence, EC20 TRH enhancement | Thyrotropin-releasing hormone receptor (Homo sapiens), P34981 | 360,000 tested, 0.66% active | enhancement, % at 2 µM; in the data active = enhancement above about 30%; also: 0% is about no effect
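TRHR-expressing cells loaded with fluo-8 calcium dye were read kinetically (ex 480/em 530) during compound addition, then stimulated with an EC20 of TRH (10 nM final). Enhancement of the Gq-mediated intracellular calcium response was scored.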
D1 ag = Allosteric Agonists of the Human D1 Dopamine Receptor: qHTS; HEK293 T-REx D1 cells, calcium flux, agonist mode; 360,000 tested, 1% active; D(1A) dopamine receptor (Homo sapiens), P21728; activation, % at 2 µM; also: 0% is about no effect
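Agonism was scored from calcium flux recorded over 180 s (1 read/s) after pintool compound addition, following a 10-cycle baseline. Cells were inducible force-coupled HEK293 TREx D1, plated overnight at 30 C and loaded with no-wash calcium dye.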
The depositor's hits bear a star; . = no result shown; ! = repeats disagree. Rule as the data show it, unless noted: active = activation above about 30%; inactive = the rest.

SMILES | D1 antagonist | TRHR agonist | D1 potentiator | TRHR enhancer | D1 ag
CC(C)N1CCc2c(sc(NC(=O)c3ccc4ccccc4c3)c2C(N)=O)C1 | -10.0 | 30.7* | -2.5 | 9.7 | 23.6
CN(CC(=O)Nc1cc(S(=O)(=O)N2CCCC2)ccc1Cl)Cc1ccc2c(c1)OCO2 | -37.1* | 0.1 | -8.1 | 1.1 | 4.1
Cc1cc(NC(=O)CSc2nc3c([nH]c4ccccc43)c(=O)n2-c2cccc(Cl)c2)no1 | -6.2 | -0.4 | -4.3 | -2.3 | 0.5
O=S(=O)(c1ccc2c(c1)OCCO2)C1CCC(O)CC1 (stereo unspecified) | 22.3 | 0.5 | -1.2 | 25.1 | 1.7
COc1ccc(CCN2CCC(CNC(=O)c3cnn(-c4ccc(C)cc4)c3C3CCN(C(=O)OC(C)(C)C)CC3)CC2)cc1 | -29.4 | -1.2 | -6.8 | 13.0 | 57.8*
CCC(Sc1nc2c(sc3ccccc32)c(=O)n1CCc1ccc(OC)c(OC)c1)C(=O)N(CC)CC (stereo unspecified) | 0.5 | 0.2 | -0.2 | -5.0 | 3.9
Cc1ccc(NC(=O)CN2C(=O)COc3ccc(S(=O)(=O)Nc4ccccc4)cc32)c(C)c1 | 3.5 | -0.3 | 0.9 | -11.1 | 3.5
CCOC(=O)N1CCN(C(=O)Cc2c(C(=O)O)n(C)c3ccccc23)CC1 | 3.3 | 0.8 | -0.5 | 3.6 | 1.3
Cn1c(O)c(/C=C2\C=NN=C2c2ccccc2)sc1=S | -34.7* | 0.3 | -7.0 | -1.2 | 3.0
Cc1cc2oc(=O)cc(CN3CCN(S(=O)(=O)c4cccs4)CC3)c2cc1C | -44.0* | -0.3 | -5.8 | -4.8 | 2.0
Cc1cc(/C=N/Nc2nc(N3CCOCC3)nc(N3CCOCC3)n2)c(C)n1-c1ccccc1 | 4.6 | -0.5 | -1.9 | 32.2* | 2.2
Cc1ccc2nc(N(Cc3cccnc3)C(=O)COc3ccccc3)sc2c1 | . | -0.4 | -2.7 | 7.4 | 11.1
COc1cccc(C(C(=O)NC2CCCC2)N(Cc2ccco2)C(=O)c2ccco2)c1OC (stereo unspecified) | -37.3* | -0.7 | -5.3 | 3.0 | -0.3
O=C1N/C(=N\S(=O)(=O)c2ccccc2)S/C1=C\c1cc([N+](=O)[O-])ccc1O | 7.0 | 113.7* | -2.6 | 39.6* | 167.6*
COc1ccc(NC(=O)CC2C(=O)N(C)C(=S)N2CCc2ccccc2)cc1 (stereo unspecified) | -41.2* | 1.5 | -8.2 | -1.2 | 5.3
CCNC(=S)Nc1ccc(Cl)c(C(F)(F)F)c1 | -32.4* | 1.5 | -5.6 | -2.2 | 19.6
S=C(Nc1cccnc1)NC1CC2CCC1C2 (stereo unspecified) | -33.7* | 2.6 | -3.4 | 5.3 | 17.5
Cc1nn(-c2ccccc2)c(-n2cccc2)c1C(=O)NCCc1ccc(Cl)cc1 | -29.5 | -1.0 | 0.3 | 4.3 | 67.6*
Cc1ccc(NC(=O)c2oc3ccc(S(=O)(=O)N4CCC5(CC4)OCCO5)cc3c2C)c(C)c1 | -5.6 | 0.5 | 2.5 | -2.6 | -1.5
COc1ccc(NC(=O)Cn2ccn(Cc3ccccc3)c(=O)c2=O)cc1Cl | 2.6 | 0.1 | 2.4 | -4.4 | -1.0
Cc1ccc(C)c(Nc2nc(-c3cccnc3)cs2)c1 | -39.2* | 3.1 | -7.3 | 3.7 | 1.5
COc1ccc(NS(=O)(=O)c2cccc(NC(=O)c3ccccn3)c2)cc1 | -8.6 | -0.2 | -5.3 | -0.8 | 12.7
COc1ccc(N2C(=O)NC(NS(=O)(=O)c3ccc(NC(C)=O)cc3)(C(F)(F)F)C2=O)cc1 (stereo unspecified) | -50.8*! | -0.3 | -9.5 | -1.8 | -1.6
O=C(c1ccc(OC2CCN(CCc3ccccc3)CC2)cc1)N1CCC[C@H]1CO | -78.5* | 0.7 | -4.8 | 5.3 | 0.2
O=C(COc1ccc(Cl)cc1)NCCc1csc(-c2ccc(C(F)(F)F)cc2)n1 | -35.9* | 0.8 | -3.4 | 10.7 | 10.4
SMILES | D1 antagonist | TRHR agonist | D1 potentiator | TRHR enhancer | D1 ag
Cc1cc(C)c(NC(=O)CN2c3ccccc3S(=O)(=O)c3ccccc32)c(C)c1 | 2.6 | 0.9 | 2.4 | -4.7 | 5.3
CCOc1ccc(C2c3c(oc4ccccc4c3=O)C(=O)N2c2nnc(C)s2)cc1OC (stereo unspecified) | -14.5 | 0.5 | -5.8 | -0.4 | -0.3
O=C(Oc1ccccc1)c1cccc(COC(=O)c2cnccn2)c1 | -58.6* | -0.4 | -6.5 | -9.0 | 15.2
COC(=O)c1c(SC)nc2ccccc2c1OCc1ccccc1C | 29.4 | 1.6 | -0.4 | 3.6 | 12.0
Cc1cccc(-c2noc(-c3ccccc3OCC(=O)Nc3ccccc3[N+](=O)[O-])n2)c1 | 5.1 | -0.6 | -3.0 | 4.4 | 2.1
CSc1ccc(CN2CCN(Cc3ccc([N+](=O)[O-])cc3)CC2)cc1 | -37.2* | -0.1 | -11.8 | -2.1 | 7.6
CC(=O)c1ccc(NC(=O)C2=CC(c3ccc4c(c3)OCO4)=NS(=O)(=O)N2C)cc1 | -14.7 | 1.0 | 1.3 | -7.4 | 33.3*!
Cc1ccc(NC(=O)C2CCN(C(=O)c3ccco3)CC2)cc1 | -14.8 | 0.2 | -0.3 | 11.0 | -0.6
CCN1CCN(S(=O)(=O)c2ccc(Cl)c(C(=O)Nc3ccccc3N3CCOCC3)c2)CC1 | -3.0 | -0.5 | -4.3 | 9.0 | 1.7
CCCCc1cc(O)c(CCCC)c(O)c1 | -8.4 | 17.9 | -10.6 | -23.3 | 102.2*
O=C1c2ccccc2C(Nc2cccnc2)N1Cc1ccccc1Cl (stereo unspecified) | -12.1 | -0.7 | -5.3 | 32.5* | 1.1
COc1ccc(CCN=C(N)C(C)c2ccccc2)cc1OC (stereo unspecified) | 0.8 | 0.1 | -2.7 | -1.9 | 0.5
O=C1CCC(C(=O)N2CCCC(C(=O)c3ccc4c5c(cccc35)CC4)C2)=NN1 (stereo unspecified) | -32.8* | 1.2 | -3.5 | -2.4 | 2.4
Cc1cccc(C)c1NC(=O)Cn1c(=O)n(Cc2ccc3c(c2)OCO3)c(=O)c2oc3ccccc3c21 | -4.5 | 0.0 | 3.4 | -1.7 | 1.3
O=C1C(Cl)=C(N2CCCC2)C(=O)N1c1ccc(F)cc1 | -32.6* | -0.1 | -5.3 | 0.5 | 8.9
COc1ccc(C(CNC(=O)CNC(=O)c2ccccc2Cl)N2CCCC2)cc1 (stereo unspecified) | 4.5 | 0.0 | -5.8 | 12.9 | 0.0
CCOC(=O)c1sc(NC(=O)Nc2ccc(Cl)cc2)cc1C | -57.9* | 2.3 | -10.5 | -16.6 | 29.5
CCOc1ccc(CCNC(=O)COC(=O)c2ccc(C)c([N+](=O)[O-])c2)cc1OCC | -46.9* | -1.4 | 0.2 | 3.9 | 2.7
CSc1ccc(/C=C2\C(=N)N3N=C(CC(=O)N4CCOCC4)SC3=NC2=O)cc1 | -2.0 | 0.6 | -4.0 | -5.4 | 4.7
